# Test results: PubChem BioAssay (EPA / NIEHS)
# Calls of active or inactive are those of the source. How the source made its calls: active means hit-call score of the fitted dose curve at least 0.9, where 1 is the maximum; inactive means score below 0.9.
# How the values were obtained:
# [1] = read-out: Interleukin-6 (IL6), IL6 (gene 3569); assay: BSK_CASM3C_IL6: BioMAP Diversity Plus: CASM3C Assay for Interleukin-6 (IL6) Biomarker Activity for (AID 2283040); details: primary human coronary artery smooth muscle cells; actives raise or lower the signal
# [2] = read-out: Tissue plasminogen activator (tPA), PLAT (gene 5327); assay: BSK_BE3C_tPA: BioMAP Diversity Plus: BE3C Assay for Tissue plasminogen activator (tPA) Biomarker Activity (AID 2283041); details: primary human bronchial epithelial cells; actives raise or lower the signal;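 on outcome: tPA level quantified by ELISA one day after compound addition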
# How it was run: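 Using human lung primary bronchial epithelial cells, tPA was measured by ELISA 24 h after dosing; data fitted relative to DMSO.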
# [3] = read-out: Interleukin-8 (IL8), CXCL8 (gene 3576); assay: BSK_CASM3C_IL8: BioMAP Diversity Plus: CASM3C Assay for Interleukin-8 (IL8) Biomarker Activity (AID 2283042); details: primary human coronary artery smooth muscle cells; actives raise or lower the signal;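 further: IL-8 protein level quantified by ELISA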
# [4] = read-out: Human Leukocyte Antigen - DR isotype (HLADR), HLA-DRA (gene 3122); assay: BSK_CASM3C_HLADR: BioMAP Diversity Plus: CASM3C Assay for Human Leukocyte Antigen - DR isotype (HLADR) Biomarker Activity (AID 2283043); details: primary human coronary artery smooth muscle cells; actives raise or lower the signal;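 further: cell-surface HLA-DR protein level quantified by ELISA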
# [5] = read-out: Macrophage colony-stimulating factor (MCSF), CSF1 (gene 1435); assay: BSK_CASM3C_MCSF: BioMAP Diversity Plus: CASM3C Assay for Macrophage colony-stimulating factor (MCSF) Biomarker Activity (AID 2283044); details: primary human coronary artery smooth muscle cells; actives raise or lower the signal;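 further: M-CSF protein amount quantified by ELISA after 24 h exposure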
# [6] = read-out: Low-density lipoprotein receptor (LDLR), LDLR (gene 3949); assay: BSK_CASM3C_LDLR: BioMAP Diversity Plus: CASM3C Assay for Low-density lipoprotein receptor (LDLR) Biomarker Activity (AID 2283045); details: primary human coronary artery smooth muscle cells; actives raise or lower the signal;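 further: LDLR protein level on the cell surface quantified by ELISA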
# [7] = read-out: Monocyte Chemoattractant Protein-1 (MCP1), CCL2 (gene 6347); assay: BSK_CASM3C_MCP1: BioMAP Diversity Plus: CASM3C Assay for Monocyte Chemoattractant Protein-1 (MCP1) Biomarker Activity (AID 2283046); details: primary human coronary artery smooth muscle cells; actives raise or lower the signal;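 further: MCP-1 level quantified by ELISA 24 h after dosing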
# [8] = BSK_CASM3C_Proliferation: Cell Proliferation Assessment in the BioMAP Diversity Plus: CASM3C Assay (AID 2283047); details: primary human coronary artery smooth muscle cells;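 further: sulforhodamine B total protein stain as relative cell number at 560 nm; sub-confluent cells exposed 48 h before staining; fitted both ways against DMSO so gain or loss of cell number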
# [9] = read-out: Monokine induced gamma interferon (MIG), CXCL9 (gene 4283); assay: BSK_CASM3C_MIG: BioMAP Diversity Plus: CASM3C Assay for Monokine induced gamma interferon (MIG) Biomarker Activity (AID 2283048); details: primary human coronary artery smooth muscle cells; actives raise or lower the signal;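 further: MIG protein level measured by ELISA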
# [10] = read-out: serum amyloid A (SAA), SAA1 (gene 6288); assay: BSK_CASM3C_SAA: BioMAP Diversity Plus: CASM3C Assay for serum amyloid A (SAA) Biomarker Activity (AID 2283049); details: primary human coronary artery smooth muscle cells; actives raise or lower the signal;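 further: SAA protein level quantified by ELISA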
# [11] = BSK_CASM3C_SRB: Viability Assessment in the BioMAP Diversity Plus: CASM3C Assay (AID 2283050); details: primary human coronary artery smooth muscle cells;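 further: total protein by SRB staining as cytotoxicity measure in parallel cultures; cells exposed to compound for 24 h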
# [12] = read-out: Thrombomodulin, THBD (gene 7056); assay: BSK_CASM3C_Thrombomodulin: BioMAP Diversity Plus: CASM3C Assay for Thrombomodulin Biomarker Activity (AID 2283051); details: primary human coronary artery smooth muscle cells; actives raise or lower the signal;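 further: thrombomodulin protein level measured by ELISA 24 h after dosing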
# [13] = read-out: Tissue Factor, F3 (gene 2152); assay: BSK_CASM3C_TissueFactor: BioMAP Diversity Plus: CASM3C Assay for Tissue Factor Biomarker Activity (AID 2283052); details: primary human coronary artery smooth muscle cells; actives raise or lower the signal;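 further: cell surface tissue factor protein level read by ELISA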
# [14] = read-out: Interferon-gamma inducible Protein 10 (IP10), CXCL10 (gene 3627); assay: BSK_hDFCGF_IP10: BioMAP Diversity Plus: hDFCGF Assay for Interferon-gamma inducible Protein 10 (IP10) Biomarker Activity (AID 2283053); details: primary human foreskin fibroblasts; actives raise or lower the signal
# How it was run: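 Chemical-treated human skin fibroblasts (primary) were sampled at 24 h for IP-10 by ELISA. Both increases and decreases relative to DMSO were scored.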
# [15] = read-out: Urokinase-type plasminogen activator receptor (uPAR), PLAUR (gene 5329); assay: BSK_CASM3C_uPAR: BioMAP Diversity Plus: CASM3C Assay for Urokinase-type plasminogen activator receptor (uPAR) Biomarker Activity (AID 2283054); details: primary human coronary artery smooth muscle cells; actives raise or lower the signal;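 further: cell-surface uPAR protein level quantified by ELISA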
# [16] = read-out: Vascular cell adhesion molecule 1 (VCAM1), VCAM1 (gene 7412); assay: BSK_CASM3C_VCAM1: BioMAP Diversity Plus: CASM3C Assay for Vascular cell adhesion molecule 1 (VCAM1) Biomarker Activity (AID 2283055); details: primary human coronary artery smooth muscle cells; actives raise or lower the signal;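 further: VCAM-1 protein level quantified by ELISA on the cells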
# [17] = read-out: Collagen III, COL3A1 (gene 1281); assay: BSK_hDFCGF_CollagenIII: BioMAP Diversity Plus: hDFCGF Assay for Collagen III Biomarker Activity (AID 2283056); details: primary human foreskin fibroblasts; actives raise or lower the signal
# How it was run: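 hDFCGF primary human dermal fibroblasts; 24 h chemical exposure; collagen III by ELISA; bidirectional curve fit vs DMSO baseline (gain or loss of signal).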
# [18] = read-out: Epidermal growth factor receptor (EGFR), EGFR (gene 1956); assay: BSK_hDFCGF_EGFR: BioMAP Diversity Plus: hDFCGF Assay for Epidermal growth factor receptor (EGFR) Biomarker Activity (AID 2283057); details: primary human foreskin fibroblasts; actives raise or lower the signal
# How it was run: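 Cell-based multiplexed assay in primary human foreskin fibroblasts. EGFR is read by ELISA 24 h after treatment and compared with DMSO controls.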
# [19] = read-out: Interleukin-8 (IL8), CXCL8 (gene 3576); assay: BSK_hDFCGF_IL8: BioMAP Diversity Plus: hDFCGF Assay for Interleukin-8 (IL8) Biomarker Activity (AID 2283058); details: primary human foreskin fibroblasts; actives raise or lower the signal
# How it was run: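 ELISA read-out of IL-8 from primary human foreskin fibroblast cultures taken 24 h after dosing; values are bidirectional fits relative to DMSO vehicle.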
# [20] = BSK_hDFCGF_Proliferation: Cell Proliferation Assessment in the BioMAP Diversity Plus: hDFCGF Assay (AID 2283059); details: primary human foreskin fibroblasts;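 further: curves fitted for both rise and fall of signal versus DMSO baseline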
# How it was run: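 Sub-confluent human foreskin fibroblast cultures receive test chemical […]. Relative cell number is quantified by sulforhodamine B staining (0.1%, after 10% TCA fixation) at 560 nm, with bidirectional fitting referenced to DMSO.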
smiles,measurement,setting,value
Cc1nc(C)nc(N2C[C@@H](C)N(c3ccnc([C@@H](C)O)n3)[C@@H](C)C2)n1,outcome,[1],inactive
same,outcome,[2],inactive
same,outcome,[3],inactive
same,outcome,[4],inactive
same,outcome,[5],inactive
same,outcome,[6],inactive
same,outcome,[7],inactive
same,outcome,[8],inactive
same,outcome,[9],inactive
same,outcome,[10],inactive
same,outcome,[11],inactive
same,outcome,[12],inactive
same,outcome,[13],inactive
same,outcome,[14],inactive
same,outcome,[15],inactive
same,outcome,[16],inactive
same,outcome,[17],inactive
same,outcome,[18],inactive
same,outcome,[19],inactive
same,outcome,[20],inactive
Clc1cc(Cl)c(Cl)cc1Cl,outcome,[1],inactive
same,outcome,[2],inactive
same,outcome,[3],inactive
same,outcome,[4],inactive
same,outcome,[5],inactive
same,outcome,[6],inactive
same,outcome,[7],inactive
same,outcome,[8],inactive
same,outcome,[9],inactive
same,outcome,[10],inactive
same,outcome,[11],inactive
same,outcome,[12],inactive
same,outcome,[13],inactive
same,outcome,[14],inactive
same,outcome,[15],inactive
same,outcome,[16],inactive
same,outcome,[17],inactive
same,outcome,[18],inactive
same,outcome,[19],inactive
same,outcome,[20],inactive
CCCCCCCCCCC,outcome,[1],inactive
same,outcome,[2],inactive
same,outcome,[3],inactive
same,outcome,[4],inactive
same,outcome,[5],inactive
same,outcome,[6],inactive
same,outcome,[7],inactive
same,outcome,[8],inactive
same,outcome,[9],inactive
same,outcome,[10],inactive
same,outcome,[11],inactive
same,outcome,[12],inactive
same,outcome,[13],inactive
same,outcome,[14],inactive
same,outcome,[15],inactive
same,outcome,[16],inactive
same,outcome,[17],inactive
same,outcome,[18],inactive
same,outcome,[19],inactive
same,outcome,[20],inactive
Cc1cccc(Nc2cc(Cl)nc(SCC(=O)O)n2)c1C,outcome,[1],inactive
same,outcome,[2],inactive
same,outcome,[3],inactive
same,outcome,[4],inactive
same,outcome,[5],inactive
same,outcome,[6],inactive
same,outcome,[7],inactive
same,outcome,[8],inactive
same,outcome,[9],inactive
same,outcome,[10],inactive
same,outcome,[11],inactive
same,outcome,[12],inactive
same,outcome,[13],inactive
same,outcome,[14],inactive
same,outcome,[15],inactive
same,outcome,[16],inactive
same,outcome,[17],inactive
same,outcome,[18],inactive
same,outcome,[19],inactive
same,outcome,[20],inactive
CCCc1cc(=O)[nH]c(=S)[nH]1,outcome,[1],inactive
same,outcome,[2],inactive
same,outcome,[3],inactive
same,outcome,[4],inactive
same,outcome,[5],inactive
same,outcome,[6],inactive
same,outcome,[7],inactive
same,outcome,[8],inactive
same,outcome,[9],inactive
same,outcome,[10],inactive
same,outcome,[11],inactive
same,outcome,[12],inactive
same,outcome,[13],inactive
same,outcome,[14],inactive
same,outcome,[15],inactive
same,outcome,[16],inactive
same,outcome,[17],inactive
same,outcome,[18],inactive
same,outcome,[19],inactive
same,outcome,[20],inactive
CCCCCCCCCCCC(=O)OC,outcome,[1],inactive
same,outcome,[2],inactive
same,outcome,[3],inactive
same,outcome,[4],inactive
same,outcome,[5],inactive
same,outcome,[6],inactive
same,outcome,[7],inactive
same,outcome,[8],inactive
same,outcome,[9],inactive
same,outcome,[10],inactive
same,outcome,[11],inactive
same,outcome,[12],inactive
same,outcome,[13],inactive
same,outcome,[14],inactive
same,outcome,[15],inactive
same,outcome,[16],inactive
same,outcome,[17],inactive
same,outcome,[18],inactive
same,outcome,[19],inactive
same,AC50,[20],28.9 µM (active)
CCOC(=O)CCC(=O)OCC,outcome,[1],inactive
same,outcome,[2],inactive
same,outcome,[3],inactive
same,outcome,[4],inactive
same,outcome,[5],inactive
same,outcome,[6],inactive
same,outcome,[7],inactive
same,outcome,[8],inactive
same,outcome,[9],inactive
same,outcome,[10],inactive
same,outcome,[11],inactive
same,outcome,[12],inactive
same,outcome,[13],inactive
same,outcome,[14],inactive
same,outcome,[15],inactive
same,outcome,[16],inactive
same,outcome,[17],inactive
same,outcome,[18],inactive
same,outcome,[19],inactive
same,outcome,[20],inactive
CN[C@H]1CC[C@@H](c2ccc(Cl)c(Cl)c2)c2ccc(S(N)(=O)=O)cc21,AC50,[1],33.1 µM (active)
same,AC50,[2],13 µM (active)
same,AC50,[3],35.3 µM (active)
same,AC50,[4],32.5 µM (active)
same,AC50,[5],28.2 µM (active)
same,AC50,[6],34.8 µM (active)
same,AC50,[7],30.4 µM (active)
same,AC50,[8],14.7 µM (active)
same,AC50,[9],31.2 µM (active)
same,AC50,[10],36 µM (active)
same,AC50,[11],31.3 µM (active)
same,outcome,[12],inactive
same,AC50,[13],9.57 µM (active)
same,AC50,[14],26 µM (active)
same,AC50,[15],27.3 µM (active)
same,AC50,[16],31.4 µM (active)
same,AC50,[17],20 µM (active)
same,AC50,[18],32.7 µM (active)
same,AC50,[19],34.1 µM (active)
same,AC50,[20],10.3 µM (active)
NCCO,outcome,[1],inactive
same,outcome,[2],inactive
same,outcome,[3],inactive
same,outcome,[4],inactive
same,outcome,[5],inactive
same,outcome,[6],inactive
same,outcome,[7],inactive
same,outcome,[8],inactive
same,outcome,[9],inactive
same,outcome,[10],inactive
same,outcome,[11],inactive
same,AC50,[12],0.937 µM (active)
same,outcome,[13],inactive
same,outcome,[14],inactive
same,outcome,[15],inactive
same,outcome,[16],inactive
same,outcome,[17],inactive
same,outcome,[18],inactive
same,outcome,[19],inactive
same,outcome,[20],inactive
COc1ccc(C)cc1N,outcome,[1],inactive
same,outcome,[2],inactive
same,outcome,[3],inactive
same,outcome,[4],inactive
same,outcome,[5],inactive
same,outcome,[6],inactive
same,outcome,[7],inactive
same,outcome,[8],inactive
same,outcome,[9],inactive
same,outcome,[10],inactive
same,outcome,[11],inactive
same,outcome,[12],inactive
same,outcome,[13],inactive
same,outcome,[14],inactive
same,outcome,[15],inactive
same,outcome,[16],inactive
same,outcome,[17],inactive
same,outcome,[18],inactive
same,outcome,[19],inactive
same,outcome,[20],inactive
Cc1cccc(C)c1O,outcome,[1],inactive
same,outcome,[2],inactive
same,outcome,[3],inactive
same,outcome,[4],inactive
same,outcome,[5],inactive
same,outcome,[6],inactive
same,outcome,[7],inactive
same,outcome,[8],inactive
same,outcome,[9],inactive
same,outcome,[10],inactive
same,outcome,[11],inactive
same,outcome,[12],inactive
same,outcome,[13],inactive
same,outcome,[14],inactive
same,outcome,[15],inactive
same,outcome,[16],inactive
same,outcome,[17],inactive
same,outcome,[18],inactive
same,outcome,[19],inactive
same,outcome,[20],inactive
Cc1ccc(C)c(O)c1C,outcome,[1],inactive
same,outcome,[2],inactive
same,outcome,[3],inactive
same,outcome,[4],inactive
same,outcome,[5],inactive
same,outcome,[6],inactive
same,outcome,[7],inactive
same,outcome,[8],inactive
same,outcome,[9],inactive
same,outcome,[10],inactive
same,outcome,[11],inactive
same,outcome,[12],inactive
same,outcome,[13],inactive
same,outcome,[14],inactive
same,outcome,[15],inactive
same,outcome,[16],inactive
same,outcome,[17],inactive
same,outcome,[18],inactive
same,outcome,[19],inactive
same,outcome,[20],inactive
CCCCCCC(=O)OCC,outcome,[1],inactive
same,outcome,[2],inactive
same,outcome,[3],inactive
same,outcome,[4],inactive
same,outcome,[5],inactive
same,outcome,[6],inactive
same,outcome,[7],inactive
same,outcome,[8],inactive
same,outcome,[9],inactive
same,outcome,[10],inactive
same,outcome,[11],inactive
same,outcome,[12],inactive
same,outcome,[13],inactive
same,outcome,[14],inactive
same,outcome,[15],inactive
same,outcome,[16],inactive
same,outcome,[17],inactive
same,outcome,[18],inactive
same,outcome,[19],inactive
same,outcome,[20],inactive
